# Assay results as given in PubChem BioAssay (EPA / NIEHS).
# Inconclusive results are not listed. Active and inactive are the calls of the source. The calls were made as follows, unless noted: active = hit-call score of the fitted dose curve at least 0.9, where 1 is the maximum; inconclusive = response in the unintended direction; inactive = score below 0.9.
# Assays:
# [1] = molecular target: frog Thyroid hormone Receptor alpha (TRa), thra-a (gene 397942) (UniProt P15204); assay: ATG_frTRa_XSP2: Attagene TRANS-FACTORIAL Multi-Species (XSP2) HepG2 Assay for frog Thyroid hormone Receptor alpha (TRa) (AID 2283839)
# frog Thyroid hormone Receptor alpha (TRa), thra-a (gene 397942), sequence (P15204 whole entry, looked up, the tested form may be a part): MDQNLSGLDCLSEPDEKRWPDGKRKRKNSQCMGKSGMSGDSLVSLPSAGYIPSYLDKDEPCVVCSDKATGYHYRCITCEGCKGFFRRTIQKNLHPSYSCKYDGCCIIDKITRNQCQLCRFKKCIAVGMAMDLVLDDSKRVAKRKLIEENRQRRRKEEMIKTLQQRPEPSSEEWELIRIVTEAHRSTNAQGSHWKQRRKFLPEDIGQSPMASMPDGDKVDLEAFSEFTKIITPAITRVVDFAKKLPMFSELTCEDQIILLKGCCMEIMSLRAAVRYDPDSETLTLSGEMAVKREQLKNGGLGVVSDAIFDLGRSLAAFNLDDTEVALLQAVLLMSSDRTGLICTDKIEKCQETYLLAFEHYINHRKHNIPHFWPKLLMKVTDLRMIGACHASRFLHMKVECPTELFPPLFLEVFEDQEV
# How it was run: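 Reporter transcripts were measured by RT-PCR with capillary electrophoresis after 24 h dosing of HepG2 carrying transiently transfected multi-reporter units, including a chimeric frog TRa-GAL4 construct. Activity was taken as increase over DMSO vehicle.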
# [2] = molecular target: human Thyroid hormone Receptor beta (TRb), THRB (gene 7068) (UniProt P10828); assay: ATG_hTRb_XSP2: Attagene TRANS-FACTORIAL Multi-Species (XSP2) HepG2 Assay for human Thyroid hormone Receptor beta (TRb) (AID 2283840);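 also: actives raise reporter mRNA so potency reflects agonist-like gain of signal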
# human Thyroid hormone Receptor beta (TRb), THRB (gene 7068), sequence (P10828 whole entry, looked up, the tested form may be a part): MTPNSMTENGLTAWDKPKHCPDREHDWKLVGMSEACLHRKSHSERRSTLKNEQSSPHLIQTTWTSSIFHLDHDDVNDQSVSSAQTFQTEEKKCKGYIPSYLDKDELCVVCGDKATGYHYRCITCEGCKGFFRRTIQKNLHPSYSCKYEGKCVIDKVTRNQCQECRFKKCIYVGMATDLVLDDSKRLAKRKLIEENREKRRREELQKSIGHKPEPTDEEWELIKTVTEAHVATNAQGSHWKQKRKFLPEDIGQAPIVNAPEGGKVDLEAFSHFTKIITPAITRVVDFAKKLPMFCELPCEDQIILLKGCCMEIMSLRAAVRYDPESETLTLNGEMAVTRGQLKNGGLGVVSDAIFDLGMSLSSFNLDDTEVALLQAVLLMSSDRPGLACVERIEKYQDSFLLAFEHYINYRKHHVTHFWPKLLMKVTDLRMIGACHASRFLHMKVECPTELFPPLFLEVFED
# How it was run: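 Activity of exogenous human TRb–Gal4 fusion measured by reporter mRNA from RT-PCR and capillary electrophoresis, 24 h after dosing transfected HepG2. 6-alpha-fluorotestosterone (3 nM) and norgestrel (1.5 nM) present. Gain-of-signal fit relative to DMSO.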
# PGR (gene 5241) [3] = molecular target: PGR (gene 5241) (UniProt P06401); assay: TOX21_PR_BLA_Followup_Agonist_ratio: Tox21 HEK293 Progesterone Receptor (PR) Agonism Beta-lactamase Follow-Up Assay, Ratio (AID 2283933)
# PGR (gene 5241), sequence (P06401 whole entry, looked up): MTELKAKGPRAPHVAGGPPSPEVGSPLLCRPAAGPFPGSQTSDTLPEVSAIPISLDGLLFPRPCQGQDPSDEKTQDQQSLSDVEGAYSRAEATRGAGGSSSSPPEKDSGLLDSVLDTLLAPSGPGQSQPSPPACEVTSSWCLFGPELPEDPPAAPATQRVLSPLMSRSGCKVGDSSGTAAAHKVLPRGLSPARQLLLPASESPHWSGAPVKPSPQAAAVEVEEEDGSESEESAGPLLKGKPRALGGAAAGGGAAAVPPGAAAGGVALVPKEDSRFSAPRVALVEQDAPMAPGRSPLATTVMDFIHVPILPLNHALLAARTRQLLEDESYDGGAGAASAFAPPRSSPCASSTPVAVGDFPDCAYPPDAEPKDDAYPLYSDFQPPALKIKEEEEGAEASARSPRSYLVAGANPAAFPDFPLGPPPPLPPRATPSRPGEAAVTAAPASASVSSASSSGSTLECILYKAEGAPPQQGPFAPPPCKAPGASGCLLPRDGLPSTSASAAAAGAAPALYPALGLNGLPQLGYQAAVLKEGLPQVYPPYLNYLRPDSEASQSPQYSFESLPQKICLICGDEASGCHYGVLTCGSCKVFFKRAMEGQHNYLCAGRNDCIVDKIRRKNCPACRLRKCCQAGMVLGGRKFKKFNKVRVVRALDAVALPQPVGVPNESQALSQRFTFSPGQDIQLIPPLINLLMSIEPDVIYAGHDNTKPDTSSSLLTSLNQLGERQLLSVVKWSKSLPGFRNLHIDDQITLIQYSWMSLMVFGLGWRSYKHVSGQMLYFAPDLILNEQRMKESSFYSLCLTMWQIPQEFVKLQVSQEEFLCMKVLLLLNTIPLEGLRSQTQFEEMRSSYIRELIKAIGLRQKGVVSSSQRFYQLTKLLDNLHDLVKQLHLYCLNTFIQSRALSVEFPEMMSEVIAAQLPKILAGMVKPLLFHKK
# How it was run: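 Ratio-based beta-lactamase reporter signal after 16 hr compound treatment of PR-UAS-bla HEK293T cells at 37C. Substrate loading lasted 2 hr at room temperature.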
# PGR (gene 5241) [4] = molecular target: PGR (gene 5241) (UniProt P06401); assay: TOX21_PR_LUC_Followup_Agonist: Tox21 HEK293 Progesterone Receptor (PR) Agonism Luciferase Follow-Up Assay (AID 2283937; active = hit-call score of the fitted dose curve at least 0.9, where 1 is the maximum; inactive = score below 0.9)
# How it was run: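 In HEK293 cells stably expressing PR-A with a luciferase reporter, compounds were incubated 16 h at 37C, and induced luminescence was quantified with ONE-Glo, multiplexed with cell viability.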
# [5] = molecular target: Thyroid hormone receptor alpha (Rattus norvegicus) + Thyroid hormone receptor beta (Rattus norvegicus) (UniProt P18113+P63059); assay: TOX21_TR_LUC_GH3_Agonist_Followup: Tox21 GH3 Thyroid Hormone Receptor Agonism Luciferase Follow-Up Assay (AID 2283939)
# Thyroid hormone receptor alpha (Rattus norvegicus) + Thyroid hormone receptor beta (Rattus norvegicus), sequence (P63059 whole entry, looked up): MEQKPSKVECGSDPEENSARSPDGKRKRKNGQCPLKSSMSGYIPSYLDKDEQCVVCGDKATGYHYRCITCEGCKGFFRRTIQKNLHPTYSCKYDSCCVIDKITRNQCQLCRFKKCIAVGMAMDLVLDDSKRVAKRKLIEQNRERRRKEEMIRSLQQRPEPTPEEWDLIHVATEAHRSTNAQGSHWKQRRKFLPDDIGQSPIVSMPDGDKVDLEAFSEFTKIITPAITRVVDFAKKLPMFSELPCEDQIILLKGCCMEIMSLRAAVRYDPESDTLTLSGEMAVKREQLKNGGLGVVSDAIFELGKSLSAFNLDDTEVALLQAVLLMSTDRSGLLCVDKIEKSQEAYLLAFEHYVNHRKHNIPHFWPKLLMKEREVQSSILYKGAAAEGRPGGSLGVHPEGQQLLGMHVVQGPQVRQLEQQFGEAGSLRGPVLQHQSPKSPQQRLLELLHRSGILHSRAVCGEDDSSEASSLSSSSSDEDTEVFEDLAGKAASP
# Thyroid hormone receptor alpha (Rattus norvegicus) + Thyroid hormone receptor beta (Rattus norvegicus), sequence (P18113 whole entry, looked up): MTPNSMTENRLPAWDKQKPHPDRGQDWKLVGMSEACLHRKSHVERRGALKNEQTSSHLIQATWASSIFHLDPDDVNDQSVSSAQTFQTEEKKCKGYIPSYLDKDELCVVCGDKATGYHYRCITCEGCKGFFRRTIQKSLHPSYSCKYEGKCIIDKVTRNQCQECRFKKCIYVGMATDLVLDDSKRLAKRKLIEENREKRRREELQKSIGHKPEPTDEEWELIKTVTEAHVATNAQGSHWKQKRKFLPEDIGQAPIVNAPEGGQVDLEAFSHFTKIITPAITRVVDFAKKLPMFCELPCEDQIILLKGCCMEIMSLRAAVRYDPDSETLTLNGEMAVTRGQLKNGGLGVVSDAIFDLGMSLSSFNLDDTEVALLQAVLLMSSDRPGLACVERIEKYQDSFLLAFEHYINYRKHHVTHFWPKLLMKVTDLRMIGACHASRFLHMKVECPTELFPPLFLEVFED
# Protocol: TOX21_TR_LUC_GH3_Agonist_Followup is a secondary assay for specificity for the TOX21_TR_LUC_GH3_Agonist assay. TOX21_TR_LUC_GH3_Agonist_Followup is a cell-based, single-readout assay that uses GH3, a rat pituitary gland cell line, with measurements taken at 28 hours after chemical dosing in a 1536-well plate.TOX21_TR_LUC_GH3_Agonist_Followup is one of one assay component(s) measured or calculated from the TOX21_TR_LUC_GH3_Agonist_Followup assay. It is designed to make measurements of luciferase induction, a form of inducible reporter, as detected with bioluminescence signals by […] technology.Data from the assay component TOX21_TR_LUC_GH3_Agonist_Followup was analyzed into 1 assay endpoint. This assay endpoint, TOX21_TR_LUC_GH3_Agonist_Followup, was analyzed in the positive analysis fitting direction relative to DMSO as the negative control and baseline of activity. Using a type of inducible reporter, gain-of-signal activity can be used to understand changes in the reporter gene as they relate to the gene THRA and THRB in the GH3 cell line using a luciferase reporter. Furthermore, this assay endpoint can be referred to as a primary readout, because the performed assay has only produced 1 assay endpoint. This assay endpoint is designated followup because it was a confirmatory screen following the primary qHTS assay. […]
# THRB (gene 7068) = THRB (gene 7068) (UniProt P10828); assay: TOX21_TRB_BLA_Agonist_Followup_ratio: Tox21 Thyroid Hormone Receptor beta Agonism Beta-lactamase (BLA) Follow-Up Assay, Ratio (AID 2283954)
# THRB (gene 7068), sequence (P10828 whole entry, looked up, the tested form may be a part): as the sequence (P10828 whole entry, looked up, the tested form may be a part) above
# How it was run: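 Agonist mode: compounds (11-point, triplicate) incubated 18 h with HEK293T cells carrying GAL4-DBD/human TRβ-LBD and UAS-β-lactamase. Blue/green (460/530 nm) FRET ratio read after 2 h CCF4-AM loading; CellTiter-Glo viability run in the same plates.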
smiles,measurement,setting,value
COC(=O)c1c(C)cc(O)c(C)c1O,outcome,[1],inactive
same,outcome,[2],inactive
O=C(c1ccc(O)cc1)c1ccc(O)cc1O,outcome,[1],inactive
same,outcome,[2],inactive
CC(C)(c1cc(Br)c(OCCO)c(Br)c1)c1cc(Br)c(OCCO)c(Br)c1,outcome,PGR (gene 5241) [3],inactive
same,outcome,PGR (gene 5241) [4],inactive
NC(CO)(CO)CO,AC50,[5],10.6 µM (active)
same,outcome,THRB (gene 7068),inactive
CCCCCCC(O)CO (stereo not given),outcome,[5],inactive
same,outcome,THRB (gene 7068),inactive
